Assay outcomes: PubChem BioAssay, several laboratories
Shown are actives, neighbours in structure and some others; about 5.4% of the full set was active somewhere.
CSC inhib: cancer stem cell viability inhibitors, primary screen, luminescence. AID 2717, 2010. cancer stem cell-like cells viability. inhibition, % at 7.5 µM. 300,000 tested, 1.1% active; in the data active = inhibition above about 75%; inconclusive = no clear call, values can overlap the other calls; tested in HMLE shEcad cells
PP5 inh: PP5 phosphatase inhibitors, primary screen, biochemical, fluorescence. Serine/threonine-protein phosphatase 5 (Homo sapiens), P53041. purified PP5c, OMFP substrate fluorescence. inhibition, % at 6.7 µM. 320,000 tested, 0.18% active. AID 1987, 2009;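 active = inhibition above the campaign's mean inhibition across all tested compounds plus 3 SD, cut at about 9.5% in these data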;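 note: 0% = DMSO only and 100% = 100 µM cantharidin control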
Target sequence (P53041 whole entry, looked up): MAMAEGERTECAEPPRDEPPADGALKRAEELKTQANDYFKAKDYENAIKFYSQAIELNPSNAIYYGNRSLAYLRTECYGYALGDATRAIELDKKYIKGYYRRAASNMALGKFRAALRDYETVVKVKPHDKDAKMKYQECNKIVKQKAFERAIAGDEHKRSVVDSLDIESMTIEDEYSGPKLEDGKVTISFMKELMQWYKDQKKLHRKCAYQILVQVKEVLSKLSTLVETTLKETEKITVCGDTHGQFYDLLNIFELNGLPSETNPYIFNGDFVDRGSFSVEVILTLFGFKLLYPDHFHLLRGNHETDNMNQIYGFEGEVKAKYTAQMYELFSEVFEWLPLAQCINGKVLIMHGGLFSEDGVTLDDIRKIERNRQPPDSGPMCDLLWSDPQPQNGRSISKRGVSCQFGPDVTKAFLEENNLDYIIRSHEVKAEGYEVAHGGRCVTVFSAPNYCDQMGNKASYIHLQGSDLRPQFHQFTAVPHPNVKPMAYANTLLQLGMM
ALR H2O2 inh: inhibitors of human ALR sulfhydryl oxidase, primary screen, biochemical, H2O2 detection, HRP-luminol luminescence, single point | FAD-linked sulfhydryl oxidase ALR (Homo sapiens), P55789 | purified ALR, DTT oxidation | inhibition, % (concentration not given with the values) | 290,000 tested, 3.8% active;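 active = mean replicate inhibition above about 79%, with every replicate also reaching it, limit read from the data; inconclusive = only one of the two criteria met; inactive = mean below limit and not every replicate reaching it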
Calb FLC: C. albicans growth inhibition with fluconazole, primary screen, CaCi-2 strain, Alamar Blue fluorescence | C. albicans CaCi-2 (fluconazole-resistant clinical isolate) + fluconazole, 48 h | growth inhibition, % (no concentration beside the values) | 300,000 tested, 0.57% active | AID 1979, 2009;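 active = growth inhibition above about 58% in most replicates, limit read from the data, passing the limit was not always enough; inconclusive = exactly half the replicates above a set limit; inactive = most replicates below a set limit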;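 note: all wells also contain fluconazole at 8 µg/ml as a sub-toxic cotreatment; 0% = median of DMSO wells and 100% = median of geldanamycin control wells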
PP1 inh: PP1-alpha phosphatase inhibitors, primary screen, counter-screen for PP5 inhibitor project, biochemical, fluorescence, OMFP substrate, single point; inhibition, % at 6.7 µM; 320,000 tested, 0.9% active; Serine/threonine-protein phosphatase PP1-alpha catalytic subunit (Homo sapiens), P62136; purified PP1alpha;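 active = inhibition above the mean inhibition of all tested compounds plus 3 SD, computed separately for each screening campaign, cut at about 15% in these data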
Active calls of the source: *.

What do the screens show for `c1ccc(CN2CCC(=NNc3nc4ccccc4[nH]3)CC2)cc1`?
CSC inhib: -9; PP5 inh: 3; ALR H2O2 inh: 99*; Calb FLC: inconclusive; PP1 inh: -3

How did Cc1ncc(CO)c(/C=N/Nc2ccc(C(F)(F)F)cn2)c1O do in these assays?
CSC inhib: 89*; PP5 inh: 0; ALR H2O2 inh: 6; Calb FLC: 59; PP1 inh: -2

How did CCN(CC)c1ccc(Nc2cc3n(c(=O)n2)CCc2cc(OC)c(OC)cc2-3)cc1 do in these assays?
CSC inhib: -2; PP5 inh: 2; ALR H2O2 inh: 100*; Calb FLC: 0; PP1 inh: 4

Results for Nc1nc(Nc2cccc(F)c2)nc2ccccc12 ?
CSC inhib: 2; PP5 inh: 4; ALR H2O2 inh: -4; Calb FLC: -18; PP1 inh: -1

What do the screens show for `O=C(c1ccc2c(c1)OCO2)N1CCC2(CC1)Oc1ccc(F)cc1C(=O)C21CC(c2ccccc2)=NO1` (stereo not drawn)?
CSC inhib: 5; PP5 inh: 6; ALR H2O2 inh: 2; Calb FLC: 77*; PP1 inh: 7

Results for COc1ccc(C)cc1NC(=O)CSCc1ccccc1C ?
CSC inhib: 1; PP5 inh: 5; ALR H2O2 inh: 10; Calb FLC: -4; PP1 inh: 4

How did Cc1cccc(NCc2nc3ccccc3n2C)c1 do in these assays?
CSC inhib: 3; PP5 inh: 2; ALR H2O2 inh: -1; Calb FLC: 2; PP1 inh: -2

Results for CC(=NCCCn1ccnc1)c1c(-c2ccccc2)[nH]n(-c2nc3ccccc3s2)c1=O ?
CSC inhib: -14; PP5 inh: 4; ALR H2O2 inh: 10; Calb FLC: 19; PP1 inh: 17*

What do the screens show for `CCC(C)c1ccc(O)c(NC(=O)c2cccnc2)c1` (stereo not drawn)?
CSC inhib: 6; PP5 inh: 2; ALR H2O2 inh: 95*; Calb FLC: 16; PP1 inh: -7

How did c1ccc2sc(SCSc3nc4ccccc4s3)nc2c1 do in these assays?
CSC inhib: 38; PP5 inh: 1; ALR H2O2 inh: -7; Calb FLC: 1; PP1 inh: -3

Results for Cc1ccc(S(=O)(=O)N(CC(=O)Nc2ccccc2C(=O)O)c2cccc(Cl)c2C)cc1 ?
CSC inhib: 37; PP5 inh: 3; ALR H2O2 inh: 97*; Calb FLC: -6; PP1 inh: 10

Results for COc1ccccc1N1CCN(C(=O)c2ccc(CSc3ccccc3)cc2)CC1 ?
CSC inhib: 58; PP5 inh: 0; ALR H2O2 inh: -56; Calb FLC: 7; PP1 inh: -1

Results for COc1cccc(C(CC(=O)NCc2ccco2)NS(=O)(=O)c2ccc(C)cc2)c1OC (stereo not drawn) ?
CSC inhib: -2; PP5 inh: 3; ALR H2O2 inh: 12; Calb FLC: -10; PP1 inh: -4

What do the screens show for `CCN(CC)CCNC(=O)CS(=O)Cc1nc(-c2ccccc2Cl)oc1C` (stereo not drawn)?
CSC inhib: -15; PP5 inh: 1; ALR H2O2 inh: 99*; Calb FLC: 7; PP1 inh: 0

Results for Cc1cc(NCc2ccccn2)n2ncc(-c3ccc(Cl)cc3)c2n1 ?
CSC inhib: 59; PP5 inh: 5; ALR H2O2 inh: 56; Calb FLC: 8; PP1 inh: 4

How did CCc1nnc(NC(=O)C23CC4CC(CC(C4)C2)C3)s1 do in these assays?
CSC inhib: -1; PP5 inh: -2; ALR H2O2 inh: -12; Calb FLC: -6; PP1 inh: 1

How did COP(=O)(OC)C(Nc1ccc(C)cc1)c1ccc([N+](=O)[O-])cc1 (stereo not drawn) do in these assays?
CSC inhib: -10; PP5 inh: 0; ALR H2O2 inh: 83*; Calb FLC: -2; PP1 inh: 0

How did CC(C)CNS(=O)(=O)c1ccc(CCC(=O)Nc2ccc3c(c2)OCO3)cc1 do in these assays?
CSC inhib: -2; PP5 inh: -1; ALR H2O2 inh: -2; Calb FLC: -4; PP1 inh: -3

How did CCn1c2ccccc2c2cc(NC(C)=O)ccc21 do in these assays?
CSC inhib: 8; PP5 inh: 2; ALR H2O2 inh: 1; Calb FLC: 19; PP1 inh: -4

Results for COc1ccccc1NC(=O)Nc1ccccc1C#N ?
CSC inhib: 8; PP5 inh: 1; ALR H2O2 inh: -11; Calb FLC: -2; PP1 inh: -4

What do the screens show for `COc1ccc(-c2noc(-c3ccccc3C(=O)NCC3CCCO3)n2)cc1` (stereo not drawn)?
CSC inhib: 1; PP5 inh: -1; ALR H2O2 inh: -2; Calb FLC: -22; PP1 inh: -1

What do the screens show for `Cn1c(=O)n(Cc2ccccc2)c(=O)c2c1nc1n2CCCN1C1CCCCC1`?
CSC inhib: 24; PP5 inh: 0; ALR H2O2 inh: -13; Calb FLC: -11; PP1 inh: -4

How did O=C(CSCc1ccccc1Cl)N1CCN(c2ccccn2)CC1 do in these assays?
CSC inhib: -4; PP5 inh: 2; ALR H2O2 inh: 99*; Calb FLC: 8; PP1 inh: -1

What do the screens show for `Cc1ccc(NC(=O)c2nc(S(=O)(=O)Cc3ccccc3C)ncc2Cl)cc1C`?
CSC inhib: 103*; PP5 inh: 1; ALR H2O2 inh: -2; Calb FLC: -3; PP1 inh: 3

Results for COC(=O)c1cc(=O)n(Cc2ccc3c(c2)OCO3)c(=Nc2ccccc2)s1 ?
CSC inhib: 59; PP5 inh: 0; ALR H2O2 inh: -3; Calb FLC: -2; PP1 inh: -2

How did CCOC(=O)c1oc2ccccc2c1CN1CCN(c2ccccc2)CC1 do in these assays?
CSC inhib: 19; PP5 inh: 3; ALR H2O2 inh: 94*; Calb FLC: -1; PP1 inh: 0

How did CC(=O)C1=C(c2ccccc2)NC(=S)NC1c1ccc(O)c(O)c1 (stereo not drawn) do in these assays?
CSC inhib: -4; PP5 inh: 1; ALR H2O2 inh: 99*; Calb FLC: -30; PP1 inh: 0

How did Cn1nc(-c2ccc(Cl)cc2)c2cc(C(=O)NCCN3CCOCC3)sc21 do in these assays?
CSC inhib: 47; PP5 inh: 2; ALR H2O2 inh: 93*; Calb FLC: 0; PP1 inh: 2

Results for COc1cccc(-c2nc(CS(=O)CC(=O)NCCc3ccc(C)cc3)c(C)o2)c1 (stereo not drawn) ?
CSC inhib: -1; PP5 inh: 0; ALR H2O2 inh: 14; Calb FLC: 28; PP1 inh: -3

What do the screens show for `O=C(/C=C/c1cccc(Cl)c1)c1nc2ccccc2[nH]1`?
CSC inhib: 84*; PP5 inh: 2; Calb FLC: 99*; PP1 inh: 8

What do the screens show for `Cn1nc(-c2ccccc2F)c2cc(C(=O)Nc3ccc4c(c3)OCCO4)sc21`?
CSC inhib: 77*; PP5 inh: 3; ALR H2O2 inh: -3; Calb FLC: 41; PP1 inh: 2

Results for COC(C(=O)Nc1ccccc1F)c1ccccc1 (stereo not drawn) ?
CSC inhib: -5; PP5 inh: 2; ALR H2O2 inh: -5; Calb FLC: 3; PP1 inh: -2

How did O=C1CS/C(=N/N=C2C3CC4CC(C3)CC2C4)N1 do in these assays?
CSC inhib: -3; PP5 inh: -1; ALR H2O2 inh: -1; Calb FLC: -31; PP1 inh: -3
